Measurements: PubChem BioAssay AID1159580 (chemical genetic matrix, 2015)
Values joined by “and” are separate entries in the source; they are usually repeats but may differ in a detail not shown here. Identical values can stand only once. In all, about 5,500 compounds went through this assay and about 2,000 (36%) were called active. Roughly 18% stayed inconclusive and do not appear here. No stated cut-off is given here; in the data, active means normalized growth mostly below about 0.91 (no sharp cut-off); inconclusive means no clear call, values can overlap the other calls; inactive means mostly above about 0.92. This is one part of the list.

Assay: chemical genetic growth profiling, strain panel (AID 1159580);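 further: tested at 20 µM; growth read once vehicle control cultures reached saturation at 30 °C; 1 = growth at the plate median or of vehicle wells; lower values mean less growth of the strain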
Settings: S. cerevisiae deletion strains, growth OD

Measured: normalized growth

COc1c2ccoc2c(OC)c2oc(=O)ccc12
inactive: locus YAL013W, strain DEP1, active compounds read low 0.978 | locus YAL021C, strain ccr4, active compounds read low 0.94 | locus YAL026C, strain drs2, active compounds read low 0.953 | locus YAL030W, strain snc1, active compounds read low 0.978 | locus YBL061C, strain skt5, active compounds read low 0.974 | locus YBR009C, strain hhf1, active compounds read low 0.923 | locus YBR021W, strain FUR4, active compounds read low 0.901 | locus YBR171W, strain sec66, active compounds read low 0.975 | locus YBR229C, strain ROT2, active compounds read low 0.945 | locus YBR231C, strain swc5, active compounds read low 0.966 | locus YBR279W, strain paf1, active compounds read low 0.939 | locus YCL011C, strain gbp2, active compounds read low 0.934 | locus YCL029C, strain bik1, active compounds read low 0.965 | locus YCL061C, strain MRC1, active compounds read low 0.944 | locus YCL069W, strain vba3, active compounds read low 0.979 | locus YCR088W, strain abp1, active compounds read low 0.997 | locus YDL005C, strain med2, active compounds read low 0.989 | locus YDL035C, strain GPR1, active compounds read low 0.929 | locus YDL040C, strain nat1, active compounds read low 0.996 | locus YDL074C, strain BRE1, active compounds read low 0.934 | locus YDL101C, strain DUN1, active compounds read low 0.959 | locus YDL134C, strain PPH21, active compounds read low 0.983 | locus YDL185W, strain tfp1, active compounds read low 0.941 | locus YDR001C, strain nth1, active compounds read low 0.97 | locus YDR069C, strain doa4, active compounds read low 0.982 | locus YDR137W, strain rgp1, active compounds read low 0.991 | locus YDR150W, strain NUM1, active compounds read low 0.991 | locus YDR159W, strain sac3, active compounds read low 1.02 | locus YDR162C, strain NBP2, active compounds read low 0.884 | locus YDR297W, strain sur2, active compounds read low 0.978 | locus YDR318W, strain mcm21, active compounds read low 0.966 | locus YDR334W, strain swr1, active compounds read low 0.938 | locus YDR388W, active compounds read low 0.966 | locus YDR502C, strain sam2, active compounds read low 0.97 | locus YEL003W, strain gim4, active compounds read low 0.949 | locus YEL037C, strain rad23, active compounds read low 0.976 | locus YEL061C, strain CIN8 (second series), active compounds read low 0.972 | locus YEL061C, strain CIN8, active compounds read low 0.977 | locus YER016W, strain bim1, active compounds read low 0.99 | locus YER110C, active compounds read low 0.96 | locus YER111C, strain swi4, active compounds read low 0.987 | locus YER155C, strain BEM2, active compounds read low 1.01 | locus YER167W, strain BCK2, active compounds read low 0.97 | locus YFR010W, strain ubp6, active compounds read low 0.968 | locus YGL078C, strain dbp3, active compounds read low 0.987 | locus YGL086W, strain mad1, active compounds read low 0.969 | locus YGL167C, strain pmr1, active compounds read low 0.964 | locus YGL173C, strain kem1, active compounds read low 0.979 | locus YGL227W, strain vid30, active compounds read low 0.997 | locus YGL240W, strain doc1, active compounds read low 0.969 | locus YGL248W, strain PDE1, active compounds read low 0.96 | locus YGL253W, strain hxk2, active compounds read low 0.959 | locus YGR078C, strain PAC10, active compounds read low 0.962 | locus YGR135W, strain pre9, active compounds read low 0.999 | locus YGR252W, strain gcn5, active compounds read low 0.91 | locus YHR013C, strain ard1, active compounds read low 0.912 | locus YHR027C, strain rpn1, active compounds read low 0.959 | locus YHR030C, strain SLT2, active compounds read low 0.99 and 0.993 | locus YHR079C, strain IRE1 (second series), active compounds read low 0.983 | locus YHR079C, strain IRE1, active compounds read low 0.989 | locus YHR094C, strain hxt1, active compounds read low 0.98 | locus YHR129C, strain ARP1, active compounds read low 0.981 | locus YHR142W, strain chs7, active compounds read low 0.882 | locus YHR200W, strain rpn10, active compounds read low 0.936 | locus YIL066C, strain RNR3, active compounds read low 0.946 | locus YIL073C, strain SPO22, active compounds read low 0.954 | locus YIL125W, strain kgd1, active compounds read low 0.984 | locus YIR030C, strain dcg1, active compounds read low 0.979 | locus YJL092W, strain hpr5, active compounds read low 0.964 | locus YJL095W, strain BCK1 (second series), active compounds read low 0.969 | locus YJL095W, strain BCK1, active compounds read low 0.913 and 0.989 | locus YJL115W, strain asf1, active compounds read low 0.959 | locus YJL129C, strain trk1, active compounds read low 1.02 | locus YJL134W, strain LCB3, active compounds read low 0.983 | locus YJL154C, strain vps35, active compounds read low 0.983 | locus YJL166W, strain qcr8, active compounds read low 0.96 | locus YJL168C, strain set2, active compounds read low 0.989 | locus YJL187C, strain SWE1 (second series), active compounds read low 0.959 | locus YJL187C, strain SWE1, active compounds read low 0.951
active: locus YBR023C, strain chs3, active compounds read low 0.888 | locus YCL016C, strain dcc1, active compounds read low 0.876 | locus YDL192W, strain arf1, active compounds read low 0.911 | locus YDR101C, strain arx1, active compounds read low 0.904 | locus YDR195W, strain ref2 1.26 [resistant] | locus YDR335W, strain msn5, active compounds read low 0.91 | locus YDR392W, strain spt3, active compounds read low 0.724 | locus YER015W, strain faa2, active compounds read low 0.912 | locus YER155C, strain BEM2 (second series), active compounds read low 0.835 | locus YJL164C, strain tpk1, active compounds read low 0.912
